# TbPYK inhibitor – qHTS of Trypanosoma Brucei Inhibitors. pyruvate kinase (Trypanosoma brucei), Q57TT1. TbPYK enzyme, Kinase-Glo Plus ATP luminescence, 45 min. Potency, µM (top dose mostly 76.8 µM), inactives show at the highest dose activity, negative = inhibition, usual class: inhibitors. hit rate 0.12% among 410,000. AID 624173, 2012; also: potency is read from the fitted curve at half-maximal effect; % is scaled to controls: 0 for no effect and ±100 for the full control effect; nearly all actives have a fitted effect of over 50% in size
#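 ADP (130 uM final) triggers the TbPYK reaction after compound addition; incubation is 45 min at room temperature. Kinase-Glo Plus is then added and luminescence imaged. Normalized data are fitted to concentration-effect curves.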
# Shiga inhibitor – A qHTS for Small Molecule Inhibitors of Shiga Toxin | inhibition, % at 38.7 µM | hit rate 9.2% among 290,000 | Vero cells, Shiga toxin protein synthesis inhibition reporter; in the data active = inhibition mostly above about 28%, no sharp cut-off; inactive = mostly below about 43%; also: 0% is about no effect
# CHX counter – Cycloheximide Counterscreen for Small Molecule Inhibitors of Shiga Toxin; hit rate 12% among 300,000; AID 2314, 2010; cell reporter, cycloheximide protein synthesis inhibition counterscreen; max response, %; in the data active = max response mostly above about 13%, no sharp cut-off; inactive = mostly below about 14%; also: read at 38.3 µM for the half of the compounds with a filed dose; 0% is about no effect
# FBPA Giardia inh – qHTS Assay for Inhibitors of Fructose-1,6-bisphosphate Aldolase from Giardia Lamblia; hit rate 0.71% among 290,000; A8B2U2; purified Giardia FBPA; Potency, µM (titrated, usually from 59.6 µM), for the others: top-dose activity, negative = inhibition, most hits filed as inhibitors; also: potency is read from the fitted curve at half-maximal effect; % is scaled to controls: 0 for no effect and ±100 for the full control effect; nearly all actives have a fitted effect of over 55% in size
# Target sequence (A8B2U2 whole entry, looked up): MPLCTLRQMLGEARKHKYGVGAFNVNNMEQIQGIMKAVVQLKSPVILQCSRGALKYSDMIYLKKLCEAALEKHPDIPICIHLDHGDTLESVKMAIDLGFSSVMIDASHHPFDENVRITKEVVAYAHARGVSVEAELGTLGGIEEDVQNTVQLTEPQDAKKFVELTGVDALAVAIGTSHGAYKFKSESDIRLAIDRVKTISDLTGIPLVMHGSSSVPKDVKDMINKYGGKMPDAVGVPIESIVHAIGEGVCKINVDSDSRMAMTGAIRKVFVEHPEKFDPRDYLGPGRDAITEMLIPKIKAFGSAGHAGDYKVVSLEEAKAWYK
#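 40 nM FBPA preincubated 10 min at RT with compound (up to 57.5 uM final), then substrate plus GAPDH/TPI/NAD/arsenate coupling and diaphorase/resazurin added. Fluorescence read after 20 min at RT, 525/598 nm.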
# Sm TGR inh – qHTS Assay for the Inhibitors of Schistosoma Mansoni Peroxiredoxins; Schistosoma mansoni thioredoxin glutathione reductase (TGR), Q962Y6; Potency, µM (titrated, usually from 114 µM), inactives show top-dose activity change, negative = inhibition, hits mostly inhibitors; hit rate 3% among 360,000; purified TGR, DTNB reduction, TNB absorbance 405 nm; also: potency is read from the fitted curve at half-maximal effect; % is scaled to controls: 0 for no effect and ±100 for the full control effect; nearly all actives have a fitted effect of over 60% in size
#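 First, TGR (20 nM dispensed) and NADPH were mixed with compound. Second, a 15 min room-temperature incubation followed. Third, further NADPH and then DTNB were added to start the reaction. Finally, TNB absorbance was monitored kinetically.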
# LmPK inh – qHTS Assay for Inhibitors of Leishmania Mexicana Pyruvate Kinase (LmPK); Potency, µM (top dose mostly 57.5 µM), for the others: top-dose activity change, negative = inhibition, actives largely listed as inhibitors; hit rate 0.37% among 290,000; purified LmPK, Kinase-Glo ATP luminescence, 1 h; also: potency is read from the fitted curve at half-maximal effect; % is scaled to controls: 0 for no effect and ±100 for the full control effect
#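 In 50 mM imidazole pH 7.2 with 7 mM MgCl2, LmPK (0.1 nM) turned over PEP (0.5 mM) and ADP (0.1 mM) for 1 h at room temperature. Luciferase read-out of ATP.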
# Starred values were filed as active, the others as inactive; u = inconclusive; x = not tested or not shown; [ ] = dose if it differs, or a comment. Only a selection was taken, and hits are over-represented in it overall. Unless noted, calls follow the shape of the dose curve; as a rule, active = well fitted curve in the direction sought with a large enough effect; inconclusive = small, poorly fitted or top-dose-only effect, or another doubt; inactive = no such curve, though single readings can be large; an effect the other way counts as inactive or inconclusive.
SMILES,TbPYK inhibitor,Shiga inhibitor,CHX counter,FBPA Giardia inh,Sm TGR inh,LmPK inh
Cc1ccc(CNC(=O)CCS(=O)(=O)c2ccc(Br)s2)o1,-30.0%,-4.2,-1.7,0.8%,10µM*,3.4%
O=C(NC(c1ccccc1)c1c(O)ccc2ccccc12)c1ccccc1Cl (stereo not given),-3.8%,-5.4,-5.3,0.0%,2.1%,7.5%
NC(=O)c1ccc(-c2noc(-c3ccccc3F)n2)cc1,2.7%,x,x,x,8.1%,x
O=C1CC(N2CCC(c3nc4ccccc4[nH]3)CC2)C(=O)N1c1ccccc1F (stereo not given),3.6%,-4.2,-1.6,1.9%,31.6µM*,0.9%
COc1ccccc1NC(=O)CSc1nnc(CCNC(=O)c2ccc(C)cc2)n1C,4.6%,6.6,14.9*,-1.9%,13.1%,-1.5%
CC(C)Nc1nc2c(c(=O)n(C)c(=O)n2C)n1C,0.4%,2.1,-2.6,1.1%,-2.7%,2.0%
O=C(c1ccccc1)c1ccc2c(c1)OCCCO2,-5.1%,93.5*,54.5*,6.6%,14.3%,-21.3%
O=C(O)c1ccc(-c2ccc(-c3ccccc3)cc2)s1,x,37.2,23.0*,11.1%,-27.1%,-1.7%
COC(=O)C1C(=O)c2c([nH]c(C(=O)OCCOC(C)C)c2C)CC1C (stereo not given),-1.2%,35.4,16.3*,-16.5%,-8.6%,2.3%
O=C(CN1CCN(c2ccccc2F)CC1)Nc1ccccc1F,1.9%,17.6,0.2,10.6%,-2.7%,9.4%
O=C(COC(=O)c1cc2ccccc2oc1=O)Nc1ccc(F)cc1F,-1.4%,118.0*,51.5*,4.6%,4.2%,-15.2%
Cc1c(Cl)sn(-c2ccc(Cl)cc2)c1=O,4.47µM*,92.4*,35.3*,-28.6%,3.55µM*,1.3%
O=C(NC(=S)Nc1ccc(N2CCOCC2)cc1)c1cccs1,0.2%,73.4*,41.1*,-11.2%,8.91µM*,5.9%
Cc1ccc(OCc2cc(C(=O)N3CCCC(O)C3)no2)cn1 (stereo not given),0.1%,23.1*,19.8*,x,-17.9%,-11.7%
Cc1ccc(Cl)cc1N1CCN(C(=O)c2ccc3c(c2)N(Cc2ccccc2F)C(=O)c2ccccc2S3=O)CC1 (stereo not given),1.0%,x,x,x,13.0%,x
Cc1ccc(S(=O)c2ccc([N+](=O)[O-])c3nonc23)cc1 (stereo not given),6.31µM*,x,x,x,x,x
Cc1c(N)nc([C@@H](CC(N)=O)NC[C@H](N)C(N)=O)nc1C(=O)N[C@H](C(=O)N[C@@H](C)[C@@H](O)[C@@H](C)C(=O)N[C@H](C(=O)NCCc1nc(-c2nc(C(=O)NCCCN[C@H](C)c3ccccc3)cs2)cs1)[C@H](C)O)[C@@H](O[C@H]1O[C@@H](CO)[C@H](O)[C@@H](O)[C@H]1O[C@H]1O[C@@H](CO)[C@@H](O)[C@H](OC(N)=O)[C@H]1O)c1cnc[nH]1,-0.8%,x,x,x,x,x
Cc1cc(SCC(=O)N2c3ccccc3NC(=O)CC2C)nc2ccccc12 (stereo not given),-3.4%,x,x,x,x,x
Cc1ccc(-c2nnc(-c3ccccc3)o2)cc1,-4.7%,48.8*,48.9*,-1.0%,7.8%,u
CCSc1nc(=O)n(-c2ccccc2)c(C)c1C(C)=O,3.0%,33.3*,15.9*,0.0%,-1.6%,-9.4%
N#Cc1nc(-c2ccco2)oc1NCc1ccc(F)cc1,0.0%,33.7,11.6,4.0%,45.3%,3.1%
CN(C(=O)CSc1nncn2c1cc1occc12)c1ccccc1,0.8%,x,x,x,-10.9%,x
CC(=O)N1CCc2c(sc3c2c(=O)n(-c2ccc(C)cc2)c(=O)n3Cc2c(F)cccc2Cl)C1,-3.2%,x,x,x,1.2%,x
COC(=O)C1=C(CN2CCc3ccccc32)NC(=O)NC1c1cc(C)ccc1C (stereo not given),-7.9%,6.3,-1.4,-20.2%,-29.9%,7.3%
NC(N)=Nc1cc2ccccc2c2ccccc12,x,17.9,-1.6,3.15µM*,-0.4%,-0.1%
SMILES,TbPYK inhibitor,Shiga inhibitor,CHX counter,FBPA Giardia inh,Sm TGR inh,LmPK inh
COc1ccc(NS(=O)(=O)c2cccc(NC(=O)CCS(=O)(=O)c3ccccc3)c2)cc1,2.7%,-11.7,-3.1,0.4%,-24.3%,-0.9%
CCOc1ccccc1N1CCN(C(=O)c2cn(CC3CCCCC3)nn2)CC1,1.2%,142.1*,37.4*,x,-18.4%,-8.4%
CCCCOc1ccc(C(=O)N/C(=C/C=C/c2ccccc2)C(=O)NC)cc1,1.5%,27.0,10.5*,-2.7%,6.3%,-3.1%
CCOC(=O)c1c(C)[nH]c(C(=O)C(C)OC(=O)c2cccc(OCc3c(C)noc3C)c2)c1C (stereo not given),-17.1%,28.7,16.7*,-7.4%,26.5%,5.8%
O=C(COC(=O)c1nc(Cl)ccc1Cl)c1ccc[nH]1,0.8%,x,x,x,5.1%,x
COc1ccc(-c2nnc(-c3cc4ccccc4oc3=O)o2)cc1,4.1%,15.4,10.2,4.4%,-2.9%,1.5%
CCOc1cc2sc(N3CCC(C(=O)Nc4ccccc4C(=O)OC)CC3)nc2cc1Br,2.7%,x,x,x,-29.6%,x
CC1Cc2cc(S(=O)(=O)NCCc3ccccc3)ccc2N1C(=O)C1CCC1 (stereo not given),1.6%,x,x,x,4.5%,x
OC[C@H]1OC(O)[C@H](O)[C@@H](O)[C@@H]1O (stereo not given in full),x,-8.9,-4.1,-2.2%,x,x
COc1cc(N(C)C)cc(CN(C)CCc2ccc([N+](=O)[O-])cc2)c1O,x,20.5,7.3,7.92µM*,x,x
CC(=O)Nc1ccc(NC(=O)CSc2ccc(C)cc2)cc1,-2.3%,19.8,6.6,9.9%,-21.8%,1.1%
Cc1cccc(NC(=O)c2ccc(Cl)c(S(=O)(=O)N3CCCCC3)c2)n1,-11.8%,x,x,x,0.4%,x
O=C(NCc1ccc(F)cc1)c1cc(C2CCCCN2C(=O)OCCF)on1 (stereo not given),-2.9%,x,x,x,x,x
N#CC(C#N)=Cc1c(N2CCN(c3ccccc3)CC2)nc2ccccn2c1=O,2.6%,82.3*,33.1*,-1.8%,-21.2%,1.1%
CCCCn1c(N)c(N(CC(C)C)C(=O)C2CCN(S(=O)(=O)c3ccc(OCC)cc3)CC2)c(=O)[nH]c1=O,0.6%,x,x,x,1.5%,x
Brc1ccccc1C1CC(c2ccccc2)=Nc2ccccc2N1 (stereo not given),-5.9%,90.5*,96.7*,u,-10.7%,-5.3%
CC(=O)c1cnc2cc(-c3ccccc3)nn2c1C,-6.5%,57.3*,43.3*,-2.3%,-4.1%,-2.1%
CCOC(=O)CNC(=O)Cn1nc(N2CCN(c3ccccc3)CC2)ccc1=O,1.4%,x,x,x,-6.5%,x
Cc1cccc(COC(=O)CCCNC(=O)c2ccc(Cl)cc2)c1,4.4%,x,x,x,2.8%,x
CC(O)CNc1ncnc2cc(-c3ccc(F)cc3)sc12 (stereo not given),2.6%,78.6*,15.2*,-8.1%,-15.1%,1.2%
Cc1ccc(/C=N/Nc2nc(Cl)c(Cl)cc2Cl)s1,-2.1%,95.6*,28.3*,-2.1%,0.9%,0.3%
